Data: the supplement of paper PMC13380429

Tested on: Vero E6 infected with SARS-CoV-2
Assay: inhibition of SARS-CoV-2 cytopathic effect; higher = more antiviral protection, active = above 15
Details: 48 h

Measured: inhibition of SARS-CoV-2 cytopathic effect

CN1Cc2ccccc2[C@@H]2c3cccc4[nH]cc(c34)C[C@H]21
inactive: 1 nM 0.05% | 8.33 nM 0.93% | 100 nM -1.06% | 833.33 nM 0.95% | 10000 nM 2.21%

O=C(NCCN1CCOCC1)c1ccc(Cl)cc1 [moclobemide]
inactive: 1 nM 1.23% | 8.33 nM 2.39% | 100 nM 0.11% | 833.33 nM -2.19% | 10000 nM -0.2%

Cc1cc(C(=O)Nc2cccc(C(=O)Nc3cccc(C(F)(F)F)c3)c2)on1
inactive: 1 nM 0.37% | 8.33 nM 3.92% | 100 nM -2.18% | 833.33 nM -1.26% | 10000 nM -3.26%

C[S+](C)CC[C@H](N)C(=O)O [cabagin]
inactive: 1 nM -1.01% | 8.33 nM -0.84% | 100 nM -0.11% | 833.33 nM 0.92% | 10000 nM 0.96%

Cc1ccc(-c2nc3ccc(C)cn3c2CC(=O)N(C)C)cc1
inactive: 1 nM 0.77% | 8.33 nM 1.21% | 100 nM 0.45% | 833.33 nM 1.14% | 10000 nM -2.98%

CC(C)CC(NC(=O)OCC1c2ccccc2-c2ccccc21)C(=O)O (stereo in doubt)
inactive: 1 nM 1.66% | 8.33 nM 2.4% | 100 nM 2.95% | 833.33 nM 3.51% | 10000 nM 0.68%

NCC(O)c1ccc(O)cc1 (stereo not given) [octopamine]
inactive: 1 nM -3.66% | 8.33 nM -1.96% | 100 nM -2.91% | 833.33 nM -4.12% | 10000 nM 0.96%

O=C(Nc1ccc(OC(F)(F)F)cc1)c1sccc1NCc1ccnc2ccccc12
inactive: 1 nM -2.32% | 8.33 nM 3.56% | 100 nM 4.81% | 833.33 nM 4.77% | 10000 nM 5.44%

COc1ccc(Cc2nccc3cc(OC)c(OC)cc23)cc1OC [papaverine]
inactive: 1 nM -0.41% | 8.33 nM 0.26% | 100 nM -3.04% | 833.33 nM -2.94% | 10000 nM -1.53%

O=C(O)[C@H]1CCCN(CCC=C(c2ccccc2)c2ccccc2)C1 (racemic)
inactive: 1 nM -0.52% | 8.33 nM -1.42% | 100 nM -2.13% | 833.33 nM -4.16% | 10000 nM -2.22%

Cn1cc(-c2ccc(F)c(C(F)(F)F)c2)nc1C1CCN(c2ncnc3[nH]ncc23)CC1
inactive: 1 nM 0.45% | 8.33 nM -0.64% | 100 nM -1.2% | 833.33 nM -2.86% | 10000 nM -3.92%

N=C(N)Nc1ccc(C(=O)Oc2ccc3cc(C(=N)N)ccc3c2)cc1 [nafamostat]
inactive: 1 nM 1.66% | 8.33 nM 4.06% | 100 nM 4.33% | 833.33 nM 3.65% | 10000 nM 4.81%

Cc1cc(C)cc(OCC2CNC(=O)O2)c1 (stereo not given) [metaxalone]
inactive: 1 nM -1.78% | 8.33 nM -2.7% | 100 nM -1.26% | 833.33 nM 1.04% | 10000 nM -0.42%

COc1ccc(C(=O)C2CCN(CC(=O)N(Cc3nc4c(c(=O)[nH]3)COCC4)CC3CC3)CC2)cc1
inactive: 1 nM 1.44% | 8.33 nM -0.07% | 100 nM -1.36% | 833.33 nM 1.12% | 10000 nM -1.65%

CN(CC[C@@H](Oc1ccc(-c2ccccc2)cc1)c1ccc(F)cc1)CC(=O)O
inactive: 1 nM 0.18% | 8.33 nM 1.55% | 100 nM 0.56% | 833.33 nM 0.79% | 10000 nM 0.89%

CC(C)Cn1cnc2c(N)nc3ccccc3c21 [imiquimod]
inactive: 1 nM 1.22% | 8.33 nM 1.42% | 100 nM -0.63% | 833.33 nM 2.38% | 10000 nM 0.63%

CCCC(CCC)C(=O)Nc1ccn([C@@H]2O[C@H](CO)[C@@H](O)C2(F)F)c(=O)n1
inactive: 1 nM -0.06% | 8.33 nM -1.71% | 100 nM -2.25% | 833.33 nM -0.4% | 10000 nM -4.21%

CN(CCOc1ccc(-c2ccc3c(c2)OCO3)cc1C(C)(C)C)CC(=O)O
inactive: 1 nM 1.26% | 8.33 nM -3.67% | 100 nM -6.89% | 833.33 nM -0.1% | 10000 nM -1.31%

Cc1ccc(-n2nc(C(C)(C)C)cc2NC(=O)Nc2ccc(OCCN3CCOCC3)c3ccccc23)cc1 [doramapimod]
inactive: 1 nM -2.22% | 8.33 nM 1.14% | 100 nM -0.73% | 833.33 nM 4.29% | 10000 nM 8.03%
